Screening results (PubChem)
DT40 TDP1 CPT = growth inhibition of DT40 Tdp1-/-;hTDP1 cells with camptothecin (screen for TDP1 inhibitors). Potency, µM (titrated, usually from 46.2 µM), inactives show at the top dose activity change, negative = growth inhibition, most hits filed as inhibitors. chicken DT40 Tdp1-/-;hTDP1 cells + 20 nM CPT, ATP luminescence, 48 h. 420,000 tested, 12% active; also: nearly all actives have a fitted effect of over 55% in size
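Chicken DT40 Tdp1-/- cells stably complemented with human TDP1 were seeded at 400 cells/well in medium containing 20 nM camptothecin, exposed to pin-transferred compounds, and grown at 37 °C for at least 48 hr. Viability was read as ATP luminescence.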
ELG1 DNA repair = blocks ELG1-dependent DNA repair in HEK293T cells | 330,000 tested, 2.3% active | HEK293T ELG1-luciferase reporter, luminescence, 16 h; DNA damage induced by 5-fluorouridine | Potency, µM (doses to about 46.1 µM), for inactives: at the highest dose activity change, negative = inhibition, usual class: inhibitors | AID 504467; also: nearly all actives have a fitted effect of over 55% in size
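In this reporter screen, reduction of luminescence relative to DMSO vehicle indicated activity. Compounds and 5-fluorouridine were added together to 2,000 cells per well, incubated for 16 hr at 37 °C, then developed with ONE-Glo.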
RORg inh = inhibitors of mouse ROR gamma transcriptional activity; AID 2551; Drosophila S2 Gal4-RORgamma UAS-luciferase reporter, 20 h; Potency, µM (series often up to 53.6 µM), inactives show at the top dose activity change, negative = inhibition, hits mostly inhibitors; P51450; 310,000 tested, 5.4% active; also: nearly all actives have a fitted effect of over 60% in size
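ROR gamma transcriptional activity was tracked as Gal4-UAS luciferase output in stably transfected Drosophila Schneider cells, with compound added 1 hr before 700 uM copper sulfate induction and a 20 hr ambient-temperature incubation.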
TDP1 cell noCPT = qHTS for Inhibitors of human tyrosyl-DNA phosphodiesterase 1 (TDP1): qHTS in cells in absence of CPT; Potency, µM (top dose mostly 46.2 µM), for inactives: top-dose activity change, negative = growth inhibition, hits mostly inhibitors; AID 686978, 2013; 420,000 tested, 15% active; DT40 Tdp1-/- hTDP1 cells, no CPT, ATP luminescence, 48 h; also: nearly all actives have a fitted effect of over 55% in size
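A cellular qHTS used chicken DT40 cells lacking endogenous Tdp1 but carrying stably transfected human TDP1. Compounds were applied without camptothecin, and cell growth kinetics were judged by ATP-dependent luminescence after ≥48 hr.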
VP16 counter = counter-screen for ROR gamma inhibitors: Gal4-VP16 reporter | Drosophila S2 Gal4-VP16 UAS-luciferase, luminescence, 20 h | Potency, µM (titrated, usually from 53.6 µM), for the others: at the top dose activity, negative = inhibition, most hits filed as inhibitors | 310,000 tested, 3.5% active | AID 2546;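 also: Gal4-VP16 expression switched on by copper sulfate through the metallothionein promoter; nearly all actives have a fitted effect of over 50% in size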
12-LOX inh = inhibitors of human 12S-lipoxygenase ALOX12. P18054. purified 12hLO, xylenol orange hydroperoxide absorbance. Potency, µM (top dose mostly 108 µM), inactives show top-dose activity change, negative = inhibition, hits mostly inhibitors. 580,000 tested, 1.1% active. AID 1671190
Target sequence (P18054 whole entry, looked up): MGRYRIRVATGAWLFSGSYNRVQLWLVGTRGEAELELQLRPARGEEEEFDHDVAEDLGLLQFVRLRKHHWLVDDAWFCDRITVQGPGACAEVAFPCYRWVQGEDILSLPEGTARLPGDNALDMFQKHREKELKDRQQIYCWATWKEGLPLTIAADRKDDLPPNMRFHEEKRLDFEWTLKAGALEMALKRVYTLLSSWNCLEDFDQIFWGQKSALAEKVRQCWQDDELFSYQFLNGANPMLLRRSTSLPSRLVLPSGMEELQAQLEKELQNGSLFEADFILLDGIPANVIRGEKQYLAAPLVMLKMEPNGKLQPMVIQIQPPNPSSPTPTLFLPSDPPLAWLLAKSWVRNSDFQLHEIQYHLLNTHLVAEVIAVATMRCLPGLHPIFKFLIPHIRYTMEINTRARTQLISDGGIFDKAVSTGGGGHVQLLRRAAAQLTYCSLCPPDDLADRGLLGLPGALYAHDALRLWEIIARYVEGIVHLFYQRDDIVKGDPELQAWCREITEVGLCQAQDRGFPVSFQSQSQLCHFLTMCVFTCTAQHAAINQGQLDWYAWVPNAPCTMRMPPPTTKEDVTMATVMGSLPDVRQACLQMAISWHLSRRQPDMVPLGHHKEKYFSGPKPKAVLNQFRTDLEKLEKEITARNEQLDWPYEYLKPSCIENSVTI
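Hydroperoxide product was detected by ferrous iron/xylenol orange as the 573 to 405 nm absorbance ratio. Arachidonic acid at 40 uM (final) was turned over for 30 min at room temperature by 150 nM human 12hLO, pH 7.0 Hepes buffer, after 15 min compound preincubation.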
* marks the source's active call; other numbers are inactive results; ? = inconclusive; · = no result given; [ ] = remark or other dose. The list is not random: actives were taken first. Their share in the collection is about 15%. Calls follow the shape of the dose curve; as a rule, active = well fitted curve in the direction sought with a large enough effect; inconclusive = small, poorly fitted or top-dose-only effect, or another doubt; inactive = no such curve, though single readings can be large; an effect the other way counts as inactive or inconclusive. % is scaled to controls: 0 for no effect and ±100 for the full control effect; potency is read from the fitted curve at half-maximal effect.

SMILES | DT40 TDP1 CPT | ELG1 DNA repair | RORg inh | TDP1 cell noCPT | VP16 counter | 12-LOX inh
c1ccc(CCN2CCN(c3ncnc4c3cnn4-c3ccccc3)CC2)cc1 | 23.1µM* | ? | 45.0% | 18.4µM* | 16.2% | 0.0%
COC(=O)C(C)(C)ONC(=O)Nc1ccc(Br)cc1 | 23.1µM* | ? | 11.3% | -13.7% | -15.5% | -4.2%
Cc1cc(C)c(S(=O)(=O)N2CCN(C(=O)c3ccc(-n4cncn4)c([N+](=O)[O-])c3)CC2)c(C)c1 | ? | -7.5% | · | 13µM* | · | 2.0%
COc1ccc(-c2csc(N(C)C(=O)c3ccco3)n2)cc1 | -9.4% | ? | 14.2% | -29.8% | 3.9% | 8.2%
O=C(Nc1cccc([N+](=O)[O-])c1)Nc1ccc2c(c1)CCC2 | 20.6µM* | ? | ? | ? | -6.5% | -19.3%
NCc1cccc(OCc2ccccc2)c1 | · | · | · | · | · | 31.2%
O=C(CNc1ccccc1)c1ccc([N+](=O)[O-])cc1 | 14.6µM* | ? | 0.3% | 16.4µM* | -21.2% | ?
O=c1cc(-c2ccccc2Cl)oc2cccc(O)c12 | -0.2% | 23.0% | 27.0%[96.6 µM] | -13.0% | -3.3%[96.6 µM] | 39.9%
O=[N+]([O-])c1ccc(NC(=S)Nc2ccc3c(c2)CCC3)cc1 | · | · | · | · | · | 39.8µM*
Cc1cc(C)c(OCC(=O)Nc2nnc(-c3ccco3)o2)c(C)c1 | 1.3% | -9.7% | 12.6µM* | 15.3% | ? | 7.5%
CCCSc1ccc([C@@H]2[C@H]3C(=O)N(CC)C(=O)[C@H]3[C@]3(C(=O)OC)CCCCN23)cc1OC | ? | -22.5% | · | ? | · | ?
CC(C)C(Cl)=NOC(=O)Nc1ccc(S(N)(=O)=O)cc1 | 1.16µM* | · | · | 2.59µM* | · | 1.5%
COc1cc(=O)n2c(c1C(=O)Nc1cccc(F)c1)CCCC2 | · | · | · | · | · | 19.7%
Cc1ccc(-c2sc(-c3ccccc3)nc2CC(=O)Nc2ccccc2F)cc1 | -28.7% | -16.0% | ? | ? | 5.01µM* | -27.0%
Cc1ccc(CNC(=O)CCC(=O)N2CCSc3ccccc32)cc1 | ? | · | · | 23.1µM* | · | 0.9%
CC1(C)CC(=O)C2=C(C1)NC(Nc1nc3ccccc3o1)=NC2c1ccccc1Cl (configuration not stated) | 5.62µM* | · | · | 7.08µM* | · | 32.8%
CCOc1ccc(CCNC(=O)c2cc3c(=O)n(C)c4ccccc4c3n2C)cc1OCC | 23.1µM* | · | · | 11.6µM* | · | -22.0%
COc1ccc2c(=O)cc(C(F)(F)C(F)(F)F)oc2c1 | -0.7% | 4.5% | 13.7% | -0.3% | -2.5% | 23.8%
O=C(Nc1ccccc1)N1C[C@@H](F)[C@@H](OCc2nc3ccccc3o2)C1 | · | · | · | · | · | 4.0%[176 µM]
N#Cc1nc(COc2ccc(-c3ccccc3)cc2)oc1NCCCN1CCOCC1 | 23.1µM* | -29.5% | ? | 23.1µM* | 6.6% | 0.0%
Cc1ccc(/C=N/NC(=O)CCn2nc(C)cc2C)c(C)c1 | ? | ? | -23.6% | ? | 2.8% | -5.3%
CCC(CO)Oc1cc(NCc2cccc(O)c2)c2ncn(C(C)C)c2c1 (configuration not stated) | 23.1µM* | -27.2% | · | ? | · | -6.7%
CCOC(=O)c1ccc(Nc2c(-c3ccc(OC)cc3)nc3nc[nH]n23)cc1 | 20.6µM* | · | · | 23.1µM* | · | -21.6%
COc1cc(NC(=O)c2ccc(N3C(=O)C(C)(C)CS3(=O)=O)cc2)cc(OC)c1OC | · | · | · | · | · | 8.4%
CCCCCCSc1ccc([C@@H]2[C@@H]3C(=O)N(CC)C(=O)[C@@H]3[C@]3(C(=O)OC)CCCCN23)cc1 | 18.4µM* | -6.3% | · | 20.6µM* | · | -29.9%
SMILES | DT40 TDP1 CPT | ELG1 DNA repair | RORg inh | TDP1 cell noCPT | VP16 counter | 12-LOX inh
C(=N\N=C\c1c[nH]c2ccccc12)/c1c[nH]c2ccccc12 | · | · | · | · | · | -5.9%
COC(=O)/C=C1\OCc2cc(OC)c(OCc3ccccc3)cc21 | ? | · | · | 20.6µM* | · | -15.5%
COC(Cc1n[nH]c(=S)n1-c1ccc(Cl)cc1)OC | 7.4% | 6.2% | ? | 7.4% | -5.5% | ?
c1ccc(COc2ccc(-c3cc4nc(NCc5ccc6c(c5)OCO6)ccn4n3)cc2)cc1 | 18.4µM* | · | · | 7.31µM* | · | 7.4%
COc1cc(CN2CCN(CCCSc3cc(C(C)(C)C)c(O)c(C(C)(C)C)c3)CC2)cc(OC)c1OC | · | · | -23.6% | · | ? | ·
COc1cccc(-c2cn3c(n2)N(C(=O)c2ccco2)CCC3)c1 | · | · | · | · | · | 53.6%
N#CCCn1c(-c2ccccc2)cc2ccccc21 | · | · | · | · | · | -24.7%
COc1ccccc1CNc1nc(NCCN2CCNC2=O)c2sccc2n1 | 18.4µM* | · | · | ? | · | 2.9%
COc1ccc2cc3c(N)nn(C(=O)c4cccc([N+](=O)[O-])c4)c3nc2c1 | ? | 2.31µM* | 16.7% | ? | -6.9% | -4.3%
COc1ccc(-c2cc3nc4c(c(=O)n3[nH]2)CN(C(=O)CN(C)S(=O)(=O)c2cnc[nH]2)CC4)cc1 | · | · | · | · | · | 3.6%
CCOCCCNC(=O)c1c(N)n(-c2ccc(S(N)(=O)=O)cc2)c2nc3ccccc3nc12 | -1.6% | 27.2% | -28.7% | -10.0% | -5.4% | -3.8%
O=C(C1CC1)N1CC(Oc2ccc(-c3noc(C4CCOCC4)n3)cc2)C1 | · | · | · | · | · | 37.7%
Cc1nn(-c2ccccc2)c2sc(C(=O)Nc3cccc(O)c3)cc12 | ? | · | · | 23.1µM* | · | ?
O=C(/C=C/c1ccc(S(=O)(=O)N2CCOCC2)cc1)N1CCCCC1 | -1.4% | -10.5% | · | -24.1% | · | 8.0%
CCOC(=O)c1cc2c(=O)n3ccccc3nc2n(CC2CCCO2)c1=NC(=O)c1ccccc1C (configuration not stated) | 7.6% | · | · | 0.3% | · | -29.7%
Cc1cccc(OCC(=O)N2CCC3(CC2)NC(=O)N(Cc2ccccc2)C3=O)c1 | · | · | · | · | · | -6.5%
Cc1c(C)n(Cc2ccccc2)c2ccc(C(=O)OCCCN(C)C)cc12 | ? | ? | ? | 20.6µM* | -8.7% | -23.6%
CC(=O)c1cccc(NC(=O)CCc2nc(CSc3nc4ccccc4o3)no2)c1 | · | · | · | · | · | 10.7%
Cc1ccc(S(=O)(=O)N(Cc2ccccc2)c2ccccc2C(=O)NCc2ccco2)cc1 | ? | ? | 62.4% | ? | -13.7% | -28.0%
